Only some compounds are listed: those with a hit (about 1.2% of all), similar ones and a draw of the others.
Bcl-xL primary = inhibitors of human Bcl-xL, primary screen, biochemical, fluorescence polarization, HTS | Bcl-2-like protein 1 (Homo sapiens), Q07817 | GST-Bcl-xL / FITC-Bim BH3 peptide fluorescence polarization | actives 0.7% (n = 320,000) | inhibition, % at 10.9 µM;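 active = inhibition above the mean of all tested compounds plus 3 SD, cutoff set per campaign, cut at about 30% in these data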;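 also: 0% = DMSO wells and 100% = unlabeled Bim-BH3 peptide competitor; inhibitors lower millipolarization by displacing the labeled peptide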
Cardiac RTF inh = cardiac RTF calcium sensitivity inhibitors, primary screen, biochemical, IANBD-TnC fluorescence, EC70 calcium; Troponin I, cardiac muscle (Homo sapiens) + Troponin T, cardiac muscle (Homo sapiens) + …; IANBD-labeled cardiac RTF, Ca2+ fluorescence; inhibition, % at 7.15 µM; actives 0.12% (n = 340,000); AID 493244, 2011;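 active = inhibition above the mean inhibition of all tested compounds plus 3 SD, cut at about 17% in these data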;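 also: assay run at fixed EC70 calcium of 1.6 mM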
GLD-1 RNA inh = GLD-1/TGE RNA complex disruptors, primary screen, biochemical, fluorescence polarization; AID 2280, 2010; purified GLD-1 + fluorescein TGE RNA; actives 0.44% (n = 320,000); Female germline-specific tumor suppressor gld-1 (Caenorhabditis elegans), Q17339; inhibition, % at 5.96 µM;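 active = percent inhibition above a per-plate cutoff, the plate mean of test compounds plus 3 SD, cut at about 30% in these data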;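 also: 0% = DMSO wells with GLD-1 and probe and 100% = wells lacking GLD-1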
Target sequence (Q17339 whole entry, looked up): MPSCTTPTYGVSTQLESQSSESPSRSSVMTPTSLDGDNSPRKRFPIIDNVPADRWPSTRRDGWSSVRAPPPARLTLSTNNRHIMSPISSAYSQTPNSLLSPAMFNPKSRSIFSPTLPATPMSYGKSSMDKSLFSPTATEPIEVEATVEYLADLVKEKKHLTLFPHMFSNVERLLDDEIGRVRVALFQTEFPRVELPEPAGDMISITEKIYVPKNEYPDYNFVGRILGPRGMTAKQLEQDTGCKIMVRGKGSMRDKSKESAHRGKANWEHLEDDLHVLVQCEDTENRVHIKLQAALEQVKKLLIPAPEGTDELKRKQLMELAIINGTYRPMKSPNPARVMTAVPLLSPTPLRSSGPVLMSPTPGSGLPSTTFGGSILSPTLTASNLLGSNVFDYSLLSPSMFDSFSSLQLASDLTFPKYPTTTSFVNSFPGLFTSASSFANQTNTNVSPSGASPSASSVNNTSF
E coli Lon inh = inhibitors of E. coli Lon protease, primary screen, biochemical, fluorescence polarization | purified E. coli Lon protease | inhibition, % at 7.94 µM | actives 0.42% (n = 360,000) | AID 602123, 2011; in the data active = inhibition above about 13%, passing the limit was not always enough;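 also: 0% = enzyme with probe and DMSO and 100% = no enzyme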
RTF Ca sens act = cardiac RTF calcium sensitivity activators, primary screen, biochemical, IANBD-TnC fluorescence, EC20 calcium. Troponin I, cardiac muscle (Homo sapiens) + Troponin T, cardiac muscle (Homo sapiens) + …. IANBD-labeled TnC RTF fluorescence at EC20 calcium; 0% EC20 calcium, 100% full calcium. activation, % at 7.2 µM. actives 0.24% (n = 340,000);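 active = activation above the mean over all tested compounds plus 3 SD, cut at about 30% in these data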;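 also: rise in fluorescence read as greater calcium sensitivity of cardiac thin filaments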
E coli Lon conf = E. coli Lon protease inhibitor retest, confirmation, biochemical, fluorescence polarization | shares compounds with E coli Lon inh | purified E. coli Lon | inhibition, % at 7.94 µM | actives 31% (n = 1,400); in the data active = inhibition above about 16%;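 also: 0% = enzyme with probe and DMSO and 100% = no enzyme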
Starred values were filed as active, the others as inactive; . = no result shown; + = active, no number.

SMILES	Bcl-xL primary	Cardiac RTF inh	GLD-1 RNA inh	E coli Lon inh	RTF Ca sens act	E coli Lon conf
COC(=O)Cn1cnc2c(oc3ccccc32)c1=O	11.4	-8.0	5.2	22.3*	-5.4	-1.9
NNC(=O)CCn1c2ccccc2c2ccccc21	7.0	-9.8	9.0	20.7*	5.2	-8.3
F[B-](F)(F)c1cncc2ccccc12	.	-0.5	.	41.5*	0.1	38.3*
Cc1cc(=O)n2[nH]c(SCc3ccccc3)nc2n1	-1.0	-0.6	0.8	12.3	4.2	.
COc1ccc(C(=O)N=C2SC3CS(=O)(=O)CC3N2Cc2ccccc2)cc1OC (stereo not given)	1.2	-7.2	-3.2	15.9*	0.4	-0.9
CCOc1ccccc1C(=O)NCCC(=O)O	0.7	-1.4	2.5	17.1*	2.8	-2.6
COc1ccc(N2C(=O)[C@@H]3[C@H](C2=O)[C@H]2c4ccccc4C=CN2[C@@H]3C(=O)Nc2ccccc2)cc1	-33.2	-45.3	-12.1	-92.0	24.2	.
c1ccc2c3c([nH]c2c1)C1(CCCCC1)NCC3	1.0	-4.9	2.9	-5.3	5.7	.
COc1ccc(S(=O)(=O)NCc2ccc3c(c2)cc(C)n3C)cc1	13.2	-5.8	11.2	14.7*	5.6	9.9
O=C(Nc1ccc(C(=O)N2CCN(c3ccc(Cl)cc3)CC2)cc1)C1=CSCCO1	8.5	-2.0	1.5	24.7*	-2.6	2.2
O=C(CNC(=O)c1ccco1)N/N=C/c1ccc(C(=O)O)cc1	2.1	6.3	2.3	3.1	-7.2	.
COC(=O)C1=C(C)NC(C)=C(C(=O)OC)C1c1ccc(-c2cccc([N+](=O)[O-])c2)o1	4.5	-0.6	0.2	-1.6	1.4	.
COC(=O)c1cc2c(s1)-c1cc(F)ccc1OC2	3.0	2.8	3.2	16.2*	-3.9	-9.0
C=C1CN(Cc2ccccc2)S(=O)(=O)c2ccccc21	14.6	0.8	8.2	-7.2	-0.2	.
Cc1ccc(S(=O)(=O)CNC(=S)c2ccc3ccccc3c2)cc1	1.5	-4.2	-1.6	19.9*	-1.3	12.4
c1cc2c3c(cccc3c1)C(N1CCCCC1)=N2	27.4	-8.0	30.4	26.5*	-3.8	51.7*
Cc1cc(/C=C(/C#N)c2nc3ccccc3[nH]2)c(C)n1-c1cccc([N+](=O)[O-])c1	10.2	-5.6	4.0	-2.3	1.6	.
Cc1ccc(-n2nnnc2CS(=O)(=O)c2ccccc2)c(C)c1	2.9	-0.8	4.8	4.8	-0.3	.
CCn1c(CSc2n[nH]c(N)n2)nc2cc(C(=O)O)ccc21	23.2	-3.9	22.4	3.9	0.6	.
CC(=O)c1c(Cl)nc2cccc3c2c1-c1ccccc1C3=O	54.2*	-14.6	26.8	23.6*	2.7	27.9*
C=CCOc1cccc(C2C(C(=O)c3cccs3)=C(O)C(=O)N2Cc2cccnc2)c1 (stereo not given)	9.4	-0.3	2.4	1.8	5.5	.
CC1=C(C(=O)OCC(C)C)C(c2cc3c(cc2Br)OCO3)NC(=O)N1C (stereo not given)	3.2	-4.3	7.4	-1.7	-6.1	.
CCC(=O)Nc1nnc(C(C)(C)C)s1	7.0	1.5	-1.7	18.3*	-4.7	-9.9
COc1cc2c(cc1OC)-c1cc3ccc4c(c3c[n+]1CC2)OCO4	169.8*	-77.0	40.1*	156.3*	53.6*	106.3*
COC(=O)c1ccc(-c2nc(CN3CCN(C(=O)c4ccco4)CC3)c(C)o2)cc1	.	.	.	14.9*	.	-1.6
SMILES	Bcl-xL primary	Cardiac RTF inh	GLD-1 RNA inh	E coli Lon inh	RTF Ca sens act	E coli Lon conf
CCCCC1=CC2=C(c3ccco3)C(=O)C(C)(OC(=O)c3ccc(OC)cc3)C(=O)C2=CN1CCc1ccccn1 (stereo not given)	13.2	-19.7	15.6	37.2*	16.6	-18.0
CCN(CC)C(=O)C1c2ccccc2Oc2ccccc21	194.5*	1.5	168.7*	+	-7.9	-50.5
C/C(CCc1ccccc1)=N\NC(=O)C1C2CCCCC21 (stereo not given)	-2.4	0.4	2.7	-3.9	3.6	.
CC(=O)C1=C(O)C(=O)N(c2ccc(Br)cn2)C1c1ccc(F)cc1 (stereo not given)	2.6	-5.3	-2.0	28.1*	0.2	1.2
Cc1cc(-c2csc(N)n2)c(C)n1C	41.1*	-4.5	14.7	16.2*	0.6	1.1
O=c1c2cc([N+](=O)[O-])ccc2nc2n1CCCC2	0.4	-5.4	-4.2	18.9*	0.0	-6.3
CCOc1ccc(Nc2nc(NCC(=O)O)nc(N)c2[N+](=O)[O-])cc1	16.8	-6.5	17.0	18.6*	-2.1	-23.8
CC(C)NC(=O)NC(=O)COC(=O)/C=C/c1ccc2c(c1)OCO2	1.1	-15.8	1.8	-10.6	9.4	.
CC12CCCCN1CCCc1c2[nH]c2ccccc12 (stereo not given)	23.8	-32.1	10.9	22.4*	1.0	-1.7
C[C@H](O)C(=O)C1=Nc2c(nc(N)[nH]c2=O)NC1	14.0	-7.7	14.4	6.9	20.7	.
c1ccc(-n2nnnc2SCc2cccc(CSc3nnnn3-c3ccccc3)n2)cc1	-1.1	-3.2	6.3	-8.8	-7.3	.
COc1cc(OC)c(C2Nc3ccccc3NC3=C2C(=O)CC(C)(C)C3)cc1OC (stereo not given)	4.4	-10.4	5.3	17.0*	-1.5	-7.7
OC(CN1CCCCC1)c1ccc(Br)cc1 (stereo not given)	.	-4.5	.	9.8	-5.7	.
CCCc1cc(=O)n2nc(N3CCC(C(=O)N4CCN(c5cccc(OC)c5)CC4)CC3)sc2n1	8.7	-5.4	1.0	24.1*	-0.3	0.6
COC(=O)c1cn(-c2ccccc2)c(C)c1C(=O)OC	2.3	-2.5	5.7	-4.6	2.5	.
CCS(=O)(=O)NCc1ccc2c(c1)cc(C)n2C	6.9	-8.7	8.9	-1.8	1.9	.
Cc1ccc(C)c(N(C(=O)c2snc(C(N)=O)c2N)C(C(=O)NCC2CCCO2)c2cccs2)c1 (stereo not given)	-0.9	-1.1	1.6	-2.7	2.9	.
COc1ccc(/C=C/C(=O)OCC(=O)N2c3ccccc3CC2C)c(OC)c1 (stereo not given)	.	.	.	14.0*	.	-3.9
CCn1c(/C=C/N(C(C)=O)c2ccccc2)[n+](CC)c2ccc(Cl)cc21	-4.3	-1.1	8.3	-6.8	0.6	.
COc1cc(/C=C2\CC/C(=C\c3cc(OC)c(OC)c(OC)c3)C2=O)cc(OC)c1OC	-1.6	-3.2	5.3	-12.1	2.0	.
C=C(C)c1cccc(C(C)(C)NC(=O)Nc2ccc(OC)nc2)c1	82.1*	-12.5	82.5*	45.9*	3.5	18.2*

Compound activity from PubChem.
